Laboratory results taken from PMC5540273 (PLoS ONE, 2017).

Columns and labels:
Settings in all cases: concentration: 1 μM, replicates: in singlicate; n = 1
CDK3 = tested on: CDK3
CDK4-cyclinD1 = tested on: CDK4-cyclinD1
CDK4-cyclinD3 = tested on: CDK4-cyclinD3
CDK4 = tested on: CDK4
CDK5 = tested on: CDK5
CDK7 = tested on: CDK7
CDK8 = tested on: CDK8
CDK9 = tested on: CDK9
CDKL1 = tested on: CDKL1
CDKL2 = tested on: CDKL2
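Also: KINOMEscan kinase panel screen.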

## O=C(NCCNc1ccnc(Nc2ccc(F)cc2)n1)Nc1ccc2c(c1)OCO2 [GSK1379882]
CDK3
  %Inh: 0%
CDK4-cyclinD1
  %Inh: 0%
CDK4-cyclinD3
  %Inh: 0%
CDK4
  %Inh: 8%
CDK5
  %Inh: 0%
CDK7
  %Inh: 0%
CDK8
  %Inh: 25%
CDK9
  %Inh: 7%
CDKL1
  %Inh: 0%
CDKL2
  %Inh: 15%

## COc1ccc(-c2coc3ccc(-c4nnc(SCc5cccc(C#N)c5)o4)cc23)cc1
CDK3
  %Inh: 0%
CDK4-cyclinD1
  %Inh: 0%
CDK4-cyclinD3
  %Inh: 0%
CDK4
  %Inh: 0%
CDK5
  %Inh: 18%
CDK7
  %Inh: 9%
CDK8
  %Inh: 0%
CDK9
  %Inh: 0%
CDKL1
  %Inh: 5%
CDKL2
  %Inh: 0%

## COc1cc(Nc2nccc(N3CCC(NC(=O)C(C)c4ccc(Cl)cc4)C3)n2)cc(OC)c1OC (stereo not drawn) [GSK1379757]
CDK3
  %Inh: 0%
CDK4-cyclinD1
  %Inh: 0%
CDK4-cyclinD3
  %Inh: 0%
CDK4
  %Inh: 36%
CDK5
  %Inh: 0%
CDK7
  %Inh: 0%
CDK8
  %Inh: 22%
CDK9
  %Inh: 0%
CDKL1
  %Inh: 9%
CDKL2
  %Inh: 2%

## COc1ccc(-c2cc3c(C)nc(N)nc3n([C@H]3CC[C@H](O)CC3)c2=O)cn1
CDK3
  %Inh: 8%
CDK4-cyclinD1
  %Inh: 0%
CDK4-cyclinD3
  %Inh: 0%
CDK4
  %Inh: 0%
CDK5
  %Inh: 0%
CDK7
  %Inh: 7%
CDK8
  %Inh: 0%
CDK9
  %Inh: 0%
CDKL1
  %Inh: 0%
CDKL2
  %Inh: 0%

## Cc1ccc(-c2ccc3c(ccc4sc5c(c43)NC[C@@H](C)N=C5N(C)C)n2)cn1
CDK3
  %Inh: 0%
CDK4-cyclinD1
  %Inh: 0%
CDK4-cyclinD3
  %Inh: 0%
CDK4
  %Inh: 0%
CDK5
  %Inh: 0%
CDK7
  %Inh: 6%
CDK8
  %Inh: 0%
CDK9
  %Inh: 0%
CDKL1
  %Inh: 0%
CDKL2
  %Inh: 0%

## COc1cccc(-n2cnc3c(N)ncnc32)c1 [SKF-97416]
CDK3
  %Inh: 17%
CDK4-cyclinD1
  %Inh: 37%
CDK4-cyclinD3
  %Inh: 0%
CDK4
  %Inh: 31%
CDK5
  %Inh: 0%
CDK7
  %Inh: 33%
CDK8
  %Inh: 0%
CDK9
  %Inh: 0%
CDKL1
  %Inh: 13%
CDKL2
  %Inh: 8%

## COc1cc2nccc(Nc3cccc(Oc4ccccc4)c3)c2cc1OC.Cl [GW284543]
CDK3
  %Inh: 0%
CDK4-cyclinD1
  %Inh: 1%
CDK4-cyclinD3
  %Inh: 0%
CDK4
  %Inh: 30%
CDK5
  %Inh: 0%
CDK7
  %Inh: 0%
CDK8
  %Inh: 37%
CDK9
  %Inh: 0%
CDKL1
  %Inh: 9%
CDKL2
  %Inh: 7%

## COc1ccc(-c2cc3c(C)nc(N)nc3n([C@H]3CC[C@H](OCCO)CC3)c2=O)cn1
CDK3
  %Inh: 0%
CDK4-cyclinD1
  %Inh: 0%
CDK4-cyclinD3
  %Inh: 0%
CDK4
  %Inh: 0%
CDK5
  %Inh: 19%
CDK7
  %Inh: 14%
CDK8
  %Inh: 0%
CDK9
  %Inh: 4%
CDKL1
  %Inh: 10%
CDKL2
  %Inh: 0%

## CN1C(=O)C(Nc2cc(Cl)c(O)c(Cl)c2)=C(c2ccc(Cl)cc2)C1=O [SB-404321]
CDK3
  %Inh: 0%
CDK4-cyclinD1
  %Inh: 0%
CDK4-cyclinD3
  %Inh: 0%
CDK4
  %Inh: 23%
CDK5
  %Inh: 4%
CDK7
  %Inh: 0%
CDK8
  %Inh: 41%
CDK9
  %Inh: 0%
CDKL1
  %Inh: 0%
CDKL2
  %Inh: 7%

## COc1cc2ncn(-c3cc(OCCCc4ccccc4)c(C(N)=O)s3)c2cc1OC [GSK205189]
CDK3
  %Inh: 1%
CDK4-cyclinD1
  %Inh: 0%
CDK4-cyclinD3
  %Inh: 0%
CDK4
  %Inh: 0%
CDK5
  %Inh: 0%
CDK7
  %Inh: 0%
CDK8
  %Inh: 4%
CDK9
  %Inh: 0%
CDKL1
  %Inh: 5%
CDKL2
  %Inh: 7%

## CCC(=O)c1c(-c2ccccc2)c2cc(Cl)ccc2c(=O)n1Cc1cc(S(C)(=O)=O)n(CC(N)=O)n1
CDK3
  %Inh: 0%
CDK4-cyclinD1
  %Inh: 0%
CDK4-cyclinD3
  %Inh: 0%
CDK4
  %Inh: 0%
CDK5
  %Inh: 0%
CDK7
  %Inh: 2%
CDK8
  %Inh: 0%
CDK9
  %Inh: 0%
CDKL1
  %Inh: 23%
CDKL2
  %Inh: 0%

## Nc1nc(N)c2nc(-c3ccccc3)[nH]c2n1 [SKF-12778]
CDK3
  %Inh: 1%
CDK4-cyclinD1
  %Inh: 20%
CDK4-cyclinD3
  %Inh: 0%
CDK4
  %Inh: 0%
CDK5
  %Inh: 5%
CDK7
  %Inh: 7%
CDK8
  %Inh: 23%
CDK9
  %Inh: 0%
CDKL1
  %Inh: 0%
CDKL2
  %Inh: 2%

## COc1ccc(-n2cnc3c(N)ncnc32)cc1 [SKF-97236]
CDK3
  %Inh: 25%
CDK4-cyclinD1
  %Inh: 0%
CDK4-cyclinD3
  %Inh: 0%
CDK4
  %Inh: 11%
CDK5
  %Inh: 8%
CDK7
  %Inh: 11%
CDK8
  %Inh: 0%
CDK9
  %Inh: 0%
CDKL1
  %Inh: 29%
CDKL2
  %Inh: 1%

## COc1cc(Nc2ccnc3ccc(C(F)(F)F)cc23)cc(OC)c1OC [GW577382]
CDK3
  %Inh: 16%
CDK4-cyclinD1
  %Inh: 39%
CDK4-cyclinD3
  %Inh: 0%
CDK4
  %Inh: 10%
CDK5
  %Inh: 0%
CDK7
  %Inh: 1%
CDK8
  %Inh: 47%
CDK9
  %Inh: 0%
CDKL1
  %Inh: 6%
CDKL2
  %Inh: 21%

## COc1cc2nccc(Nc3ccc(OCc4ccc(NC(C)=O)cc4)cc3)c2cc1OC.Cl [GW440135]
CDK3
  %Inh: 4%
CDK4-cyclinD1
  %Inh: 37%
CDK4-cyclinD3
  %Inh: 0%
CDK4
  %Inh: 34%
CDK5
  %Inh: 0%
CDK7
  %Inh: 0%
CDK8
  %Inh: 36%
CDK9
  %Inh: 0%
CDKL1
  %Inh: 1%
CDKL2
  %Inh: 0%

## CN(C)c1cc(-c2ccc3c(N)n[nH]c3c2)nc(N)n1 [GSK2219329]
CDK3
  %Inh: 0%
CDK4-cyclinD1
  %Inh: 0%
CDK4-cyclinD3
  %Inh: 0%
CDK4
  %Inh: 0%
CDK5
  %Inh: 0%
CDK7
  %Inh: 0%
CDK8
  %Inh: 0%
CDK9
  %Inh: 0%
CDKL1
  %Inh: 7%
CDKL2
  %Inh: 11%

## Nc1n[nH]c2ncc(-c3ccccc3)cc12 [SB-517081]
CDK3
  %Inh: 26%
CDK4-cyclinD1
  %Inh: 0%
CDK4-cyclinD3
  %Inh: 5%
CDK4
  %Inh: 23%
CDK5
  %Inh: 0%
CDK7
  %Inh: 0%
CDK8
  %Inh: 0%
CDK9
  %Inh: 0%
CDKL1
  %Inh: 8%
CDKL2
  %Inh: 34%

## CCn1c(-c2ccoc2)nc2cnccc21 [SB-733887]
CDK3
  %Inh: 23%
CDK4-cyclinD1
  %Inh: 5%
CDK4-cyclinD3
  %Inh: 29%
CDK4
  %Inh: 0%
CDK5
  %Inh: 0%
CDK7
  %Inh: 60%
CDK8
  %Inh: 33%
CDK9
  %Inh: 0%
CDKL1
  %Inh: 0%
CDKL2
  %Inh: 16%
